Data on 24 compounds can be found in PubChem BioAssay (Tox21).

Where “and” joins values, the source holds several entries; their conditions need not be identical. Identical values can stand only once. Values without a mark were called inactive. Inconclusive results are not listed. Calls of active or inactive are those of the source. Unless noted, calls follow the shape of the full dose curve.

The nature of test [1]: qHTS assay to identify small molecule agonists of the sonic hedgehog signaling (Shh) pathway (AID 1259368).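 Also: NIH/3T3-derived 3T3Gli1-Luc cells carrying a stable Gli1-driven firefly luciferase reporter; series mostly up to about 92 µM; nearly all actives have a fitted effect of over 15% in size.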 In a few lines: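 A Gli1 transcriptional response element controlled firefly luciferase in 3T3Gli1-Luc cells. Compounds and a positive control were added 4 hr after plating, and cells were incubated a further 24 hr at 37 C before luminescence detection.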
In general terms: Quantitative high-throughput screening tests each substance at several concentrations.

The nature of test [2]: qHTS assay to identify small molecule antagonists of the sonic hedgehog signaling (Shh) pathway (AID 1259369). Also: nearly all actives have a fitted effect of over 45% in size. Also: potency is read from the fitted curve at half-maximal effect. In a few lines:
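For antagonist detection, the reporter line received test compounds together with conditioned medium, incubated 24hr at 37 C, 5% CO2, then luminescence was recorded following 30min room-temperature luciferase reagent incubation.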

The nature of test [3]: qHTS assay to identify small molecule agonists of the androgen receptor (AR) signaling pathway in the presence of an antagonist - cell viability counter screen (AID 1259379; active = well fitted curve in the direction sought with a large enough effect in the repeat runs; an effect the other way counts as inactive or inconclusive;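 also: MDA-kb2 human breast cancer cells carrying an MMTV luciferase reporter; series mostly up to about 92 µM; nearly all actives have a fitted effect of over 25% in size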). In a few lines:
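Seed MDA-kb2 at 3,000 cells/well; incubate 5 hr, 37C, 0% CO2. Add nilutamide to 3.0uM final, then pin compounds at 15 concentrations. Incubate 16 hr. Add CellTiter-Fluor at 15 hr, read fluorescence after 1 hr.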

Test [4] can be described thus: qHTS assay to identify small molecule agonists of the estrogen receptor beta (ER-beta) signaling pathway - cell viability counter screen (AID 1259380; active = well fitted curve in the direction sought with a large enough effect in the repeat runs; an effect the other way counts as inactive or inconclusive; also: nearly all actives have a fitted effect of over 30% in size). In a few lines: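 CellTiter-Glo read, 30 min RT, same wells as bla assay; cells ER-beta-UAS-bla HEK293T; 16 hr compound, 37C; medium 2% charcoal-stripped FBS.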
The nature of test [5]: qHTS assay to identify small molecule antagonists of the estrogen receptor beta (ER-beta) signaling pathway - cell viability counter screen (AID 1259382; active = well fitted curve in the direction sought with a large enough effect in the repeat runs; an effect the other way counts as inactive or inconclusive;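 also: HEK293T cells carrying ER-beta-UAS-bla reporter stimulated with estradiol; series mostly up to about 92 µM; nearly all actives have a fitted effect of over 55% in size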). In a few lines: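 In this multiplexed counter screen, cells were seeded at 2,000 per well in medium with 2% charcoal-stripped FBS and incubated 6 hr before compound and 1nM final E2 were added. Sixteen hours later, ATP-based luminescence reported viability.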

For test [6], the target named is Estrogen receptor (Homo sapiens) (UniProt P03372). As to the kind of experiment: qHTS assay to identify small molecule agonists of the estrogen receptor alpha (ER-alpha) signaling pathway in the presence of an antagonist (AID 1259383). Also: nearly all actives have a fitted effect of over 15% in size. Also: potency is read from the fitted curve at half-maximal effect. As to activation: top concentration of the series differs between compounds. In short, it runs like this:
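Stably transfected VM7Luc4E2 reporter cells, kept 5 days in charcoal-stripped serum, received ICI-182,780 at 10.0nM final before compound addition. Following 22hr incubation at 37C and 5% CO2, luciferase signal was read by luminescence.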

A short description of test [7]: qHTS assay to identify small molecule agonists or antagonists of the thyroid stimulating hormone receptor (TSHR) signaling pathway - wild type cell line counter screen (AID 1259384). In short, it runs like this:
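Counter screen in untransfected Hek293: compounds (15-point titration, triplicate) plus phosphodiesterase inhibitor Ro20-1724 added after 18 h plating; 30 min RT. Intracellular cAMP via competitive d2/cryptate immunoassay, 1 h incubation.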

In test [8] the target is Estrogen receptor beta (Homo sapiens) (UniProt Q92731). As to the kind of experiment: qHTS assay to identify small molecule agonists of the estrogen receptor beta (ER-beta) signaling pathway (AID 1259377; active = well fitted activation curve with a large enough effect in the signal ratio in the repeat runs, not every such curve was filed as active; the % refers to the signal ratio; also: potency is read from the fitted curve at half-maximal effect). In short, it runs like this:
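Agonist mode cell assay in GripTite HEK293T cells expressing an ER-beta fusion that drives beta-lactamase from an Upstream Activator Sequence; 16 hr compound exposure at 37C, then 2 h LiveBLAzer B/G FRET substrate at room temperature, fluorescence read-out.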

Test [9] shares this target. As to the kind of experiment: qHTS assay to identify small molecule antagonists of the estrogen receptor beta (ER-beta) signaling pathway (AID 1259378; active = well fitted inhibition curve with a large enough effect in the signal ratio in the repeat runs, not every such curve was filed as active; the % refers to the signal ratio). In short, it runs like this: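 Antagonist mode: compounds added to beta-lactamase reporter HEK293T ER-beta-UAS cells stimulated with E2 (1nM final), 16 hr at 37C. LiveBLAzer B/G FRET substrate, 2 hours room temperature, fluorescence read-out.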

Test [10] has as its target Androgen receptor (Homo sapiens) (UniProt P10275). Kind of test: qHTS assay to identify small molecule agonists of the androgen receptor (AR) signaling pathway in the presence of an antagonist (AID 1259381). Also: nearly all actives have a fitted effect of over 15% in size. In short, it runs like this: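 Test compounds at 15 concentrations were incubated for 16hr with MDA-kb2 reporter cells in presence of 3.0uM nilutamide (final). Signal: ONE-Glo luciferase luminescence.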

Estrogen receptor (Homo sapiens), sequence (P03372 whole entry, looked up): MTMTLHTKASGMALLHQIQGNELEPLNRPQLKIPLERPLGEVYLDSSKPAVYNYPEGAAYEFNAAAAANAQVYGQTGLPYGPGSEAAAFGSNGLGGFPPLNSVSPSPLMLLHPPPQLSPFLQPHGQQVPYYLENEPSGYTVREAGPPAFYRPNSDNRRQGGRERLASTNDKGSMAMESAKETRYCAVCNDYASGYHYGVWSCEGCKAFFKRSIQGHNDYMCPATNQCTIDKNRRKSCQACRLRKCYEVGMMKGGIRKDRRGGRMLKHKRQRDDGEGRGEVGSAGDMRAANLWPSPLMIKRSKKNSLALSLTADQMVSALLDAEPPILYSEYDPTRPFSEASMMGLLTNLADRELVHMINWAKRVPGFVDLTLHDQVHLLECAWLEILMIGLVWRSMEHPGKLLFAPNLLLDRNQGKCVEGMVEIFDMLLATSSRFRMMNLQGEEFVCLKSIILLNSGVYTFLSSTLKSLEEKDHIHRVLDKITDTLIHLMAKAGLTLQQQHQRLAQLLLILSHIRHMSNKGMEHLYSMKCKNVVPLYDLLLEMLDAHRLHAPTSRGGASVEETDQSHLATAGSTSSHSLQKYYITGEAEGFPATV
Estrogen receptor beta (Homo sapiens), sequence (Q92731 whole entry, looked up, the tested form may be a part): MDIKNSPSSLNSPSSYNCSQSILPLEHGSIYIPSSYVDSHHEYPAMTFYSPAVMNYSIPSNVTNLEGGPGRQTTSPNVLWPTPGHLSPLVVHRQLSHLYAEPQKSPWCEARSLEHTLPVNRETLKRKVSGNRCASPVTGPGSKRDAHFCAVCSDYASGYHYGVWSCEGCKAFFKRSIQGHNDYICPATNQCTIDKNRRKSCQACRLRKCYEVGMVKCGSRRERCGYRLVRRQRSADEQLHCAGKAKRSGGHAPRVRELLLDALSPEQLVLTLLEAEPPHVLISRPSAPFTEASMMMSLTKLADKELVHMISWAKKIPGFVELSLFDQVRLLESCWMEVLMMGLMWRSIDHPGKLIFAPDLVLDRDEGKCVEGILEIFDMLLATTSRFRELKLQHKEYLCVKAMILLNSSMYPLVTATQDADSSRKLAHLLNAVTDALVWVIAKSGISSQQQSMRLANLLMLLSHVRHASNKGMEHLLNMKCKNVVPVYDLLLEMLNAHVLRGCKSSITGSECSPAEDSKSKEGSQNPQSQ
Androgen receptor (Homo sapiens), sequence (P10275 whole entry, looked up): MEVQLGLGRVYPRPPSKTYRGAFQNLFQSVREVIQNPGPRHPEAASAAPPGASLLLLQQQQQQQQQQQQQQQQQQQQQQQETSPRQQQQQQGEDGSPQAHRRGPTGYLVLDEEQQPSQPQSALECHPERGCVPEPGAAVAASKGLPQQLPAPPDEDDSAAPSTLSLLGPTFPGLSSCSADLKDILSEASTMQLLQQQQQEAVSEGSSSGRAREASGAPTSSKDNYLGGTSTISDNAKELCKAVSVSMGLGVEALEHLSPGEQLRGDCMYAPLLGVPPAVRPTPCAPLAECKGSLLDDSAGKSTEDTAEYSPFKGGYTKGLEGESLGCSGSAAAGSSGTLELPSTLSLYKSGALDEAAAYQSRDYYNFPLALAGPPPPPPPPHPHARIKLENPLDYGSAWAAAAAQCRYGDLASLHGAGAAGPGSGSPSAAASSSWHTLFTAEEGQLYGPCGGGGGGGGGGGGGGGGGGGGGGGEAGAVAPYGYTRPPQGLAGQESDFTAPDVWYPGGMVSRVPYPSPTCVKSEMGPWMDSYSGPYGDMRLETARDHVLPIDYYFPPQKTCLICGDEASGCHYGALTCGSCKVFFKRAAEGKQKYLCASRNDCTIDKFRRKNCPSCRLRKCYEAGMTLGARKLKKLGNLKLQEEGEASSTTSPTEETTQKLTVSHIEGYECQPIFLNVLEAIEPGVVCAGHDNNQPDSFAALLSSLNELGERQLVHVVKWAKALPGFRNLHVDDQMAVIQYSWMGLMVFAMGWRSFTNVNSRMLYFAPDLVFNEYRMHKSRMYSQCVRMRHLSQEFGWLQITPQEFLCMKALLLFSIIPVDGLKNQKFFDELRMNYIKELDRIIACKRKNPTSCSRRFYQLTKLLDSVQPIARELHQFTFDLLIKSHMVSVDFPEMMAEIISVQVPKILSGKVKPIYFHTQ

As for `C=CCC1(C(C)CC)C(=O)NC(=O)NC1=O` (stereo not given), the result in test [1] and in test [7] was inactive. Also, the Potency entry in test [2], in test [3], in [4], in test [5] and in test [6] was “inactive” throughout.

With `CCOC(=O)COc1ccc(Cl)cc1Cl`, the call in [1] and in test [7] was inactive. Further, the Potency result in test [2], in [3], in test [4] and in test [5] was “inactive” throughout.

Consider `O=C(CCl)NCO`, for which the result in test [1] and in test [7] was inactive. Besides, the Potency entry in test [2], in test [3], in test [4], in test [5] and in test [6] was “inactive” in each case.

Turning to `CCN[C@@H](C)Cc1cccc(C(F)(F)F)c1`, the outcome in test [1] and in [7] was inactive. Further, the Potency entry in test [2], in [3], in [4], in test [5] and in test [6] was “inactive” each time.

For `CC(Cl)(Cl)Cl`, the outcome in [1] and in test [7] was inactive. For the same compound, the Potency entry in test [2], in test [3], in [4] and in test [5] was “inactive” in each case.

`N#CN=C1SCCN1Cc1ccc(Cl)nc1`: the compound was classed as inactive in [1] and in [7]. For the same compound, the Potency entry in [2], in test [3], in test [4], in test [5] and in [6] was “inactive” throughout.

As to `CCN(CC)CCOC(=O)C(O)(c1ccccc1)c1ccccc1`, the outcome in [1] and in [7] was inactive. For the same compound, the Potency result in test [2], in test [3], in [4] and in test [6] was “inactive” in each case.

Turning to `CC(C)(C)c1cc(O)ccc1O`, in test [1], the outcome was inactive. For the same compound, the Potency in test [2] was 7.7 µM (active) and 3.86 µM (active). For the same compound, the Potency result in test [3], in [4], in test [5] and in [6] was “inactive” each time.

On to `CN1COCN(Cc2cnc(Cl)s2)/C1=N\[N+](=O)[O-]`, for which the result in test [1] and in [7] was inactive. For the same compound, the Potency entry in test [2], in test [3], in test [4] and in [5] was “inactive” in each case.

As for `CCN1CCCC1CNC(=O)C(O)(c1ccccc1)c1ccccc1` (stereo not given), the call in test [1] and in test [7] was inactive. Besides, the Potency result in [2], in [3], in test [4] and in test [5] was “inactive” in each case.

On to `Cc1cccc2sc3nncn3c12`, for which the call in test [1] and in test [7] was inactive. Further, the Potency entry in test [2], in [3], in test [4], in test [5] and in [6] was “inactive” in each case.

In the case of `COC(=O)c1ccc(CBr)cc1`, the compound was called inactive in [1], in test [9] and in test [7]. Besides, the Potency result in [8], in test [3], in test [4], in [10] and in test [5] was “inactive” each time. In test [6], the Potency was 12.3 µM (active).

Regarding `Cl/C=C/CCl`, the call in test [1], in test [9] and in test [7] was inactive. Moreover, the Potency entry in test [8], in [3], in test [4] and in [5] was “inactive” each time.

Regarding `C=CCN1CC[C@]23CCCC[C@H]2[C@H]1Cc1ccc(O)cc13`, the outcome in test [1] and in [7] was inactive. In addition, the Potency result in test [2], in [3] and in [4] was “inactive” in each case.

Turning to `NCC1(CC(=O)O)CCCCC1`, the result in test [1] and in test [7] was inactive. In addition, the Potency entry in test [2], in test [3] and in test [4] was “inactive” throughout.

Regarding `N#CC(Br)(Br)C(N)=O`, the outcome in [1] and in test [7] was inactive. In addition, the Potency result in test [2], in [3] and in test [4] was “inactive” each time.

Turning to `Oc1ccc(Cc2ccc(O)cc2)cc1`, the outcome in test [1] and in test [7] was inactive. Moreover, the Potency in [8] was 5.49 µM (active); in test [6], 30.9 µM (active). Besides, the Potency result in test [3] and in test [4] was “inactive” throughout.

As for `CCSC(=O)Cl`, the Potency result in test [8], in test [3], in test [10], in test [5] and in test [6] was “inactive” throughout. The outcome in test [9] and in [7] was inactive.

As to `NNCc1ccccc1`, the compound was classed as inactive in test [1] and in test [7]. Moreover, the Potency entry in test [2], in test [3] and in test [5] was “inactive” each time.

Take `CC1N=C(N)OC1c1ccccc1` (stereo not given): the outcome in test [1] and in test [7] was inactive. Also, the Potency entry in test [8], in test [3], in [5] and in [6] was “inactive” each time.

As for `CCC(=O)OC1(c2ccccc2)CCN(C)CC1`, the compound was called inactive in test [1] and in [7]. The Potency entry in test [3], in test [4] and in [5] was “inactive” in each case.

As to `O=[N+]([O-])c1cccc(CCl)c1`, the result in test [1] and in test [7] was inactive. The Potency result in [2], in test [3] and in test [4] was “inactive” each time.

`Cc1ccc(-c2nc3ccc(C)cn3c2CC(=O)N(C)C)cc1`: the result in [1] and in test [7] was inactive. The Potency result in [2], in test [3], in test [5] and in [6] was “inactive” each time.

Take `NNC(N)=O`: the compound was classed as inactive in test [1], in test [9] and in test [7]. Further, the Potency result in test [8], in test [3], in test [4], in [5] and in test [6] was “inactive” each time.
